This is part of a sample that, as a whole, favours compounds with a hit. Of some 83,000 tested, about 20% had one in any assay.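 Activity criterion: percent growth below 10, measured after cells in 96-well plates were exposed to a single compound concentration for 48 hours.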 The source made the active and inactive calls.
Key:
Assay in all cases: NCI-60 one-dose screen, 48 h (100 = growth as untreated, 0 = no growth, -100 = all killed)
Details in all cases: 10 µM unless noted
NCI-H23 lung = test system: NCI-H23 lung
NCI-H226 lung = test system: NCI-H226 lung
NCI-H322M lung = test system: NCI-H322M lung
HOP-62 NSCLC = test system: HOP-62 NSCLC
NCI-H460 lung = test system: NCI-H460 lung
HOP-92 NSCLC = test system: HOP-92 NSCLC
NCI-H522 lung = test system: NCI-H522 lung
A549/ATCC NSCLC = test system: A549/ATCC NSCLC
786-0 renal = test system: 786-0 renal
COLO 205 colon = test system: COLO 205 colon
DU-145 prostate = test system: DU-145 prostate
K-562 leukemia = test system: K-562 leukemia
MDA-MB-231 breast = test system: MDA-MB-231 breast
RXF 393 renal = test system: RXF 393 renal
SF-268 CNS = test system: SF-268 CNS
SF-539 CNS = test system: SF-539 CNS
UACC-257 melanoma = test system: UACC-257 melanoma
M14 melanoma = test system: M14 melanoma
MALME-3M melanoma = test system: MALME-3M melanoma
SF-295 CNS = test system: SF-295 CNS

Measured: growth

COc1ccc(/C(=C\c2ccc3c(c2)OCO3)C(=O)Nc2nc3ccccc3s2)cc1OC
inactive: NCI-H23 lung 95.1% | NCI-H226 lung 86.9% | NCI-H322M lung 91.4% | HOP-62 NSCLC 94.2% | NCI-H460 lung 102% | HOP-92 NSCLC 91.4% | NCI-H522 lung 89.5% | A549/ATCC NSCLC 91.5% | 786-0 renal 83.7% | COLO 205 colon 110% | DU-145 prostate 105% | K-562 leukemia 83.9% | MDA-MB-231 breast 109% | RXF 393 renal 88.4% | SF-268 CNS 83.2% | SF-539 CNS 93.8% | UACC-257 melanoma 105% | M14 melanoma 92.7%

CC(=O)n1c(/C(C#N)=C/c2ccc(N(C)C)cc2)cc2ccccc21
active: SF-295 CNS 7.39%
inactive: NCI-H23 lung 40.5% | NCI-H226 lung 61.1% | NCI-H322M lung 53.3% | HOP-62 NSCLC 31.3% | NCI-H460 lung 15% | HOP-92 NSCLC 70.9% | NCI-H522 lung 23.1% | A549/ATCC NSCLC 48.8% | 786-0 renal 41.3% | DU-145 prostate 35.8% | K-562 leukemia 15% | MALME-3M melanoma 57% | MDA-MB-231 breast 44.7% | RXF 393 renal 24.6% | SF-268 CNS 56.9% | SF-539 CNS 17.1% | UACC-257 melanoma 68.6% | M14 melanoma 26.8%

CCOC(=O)C1OC1(c1ccccc1)c1ccccc1 (configuration not stated)
inactive: NCI-H23 lung 111% | NCI-H226 lung 106% | NCI-H322M lung 120% | HOP-62 NSCLC 118% | NCI-H460 lung 109% | HOP-92 NSCLC 107% | NCI-H522 lung 107% | A549/ATCC NSCLC 84.3% | 786-0 renal 117% | DU-145 prostate 108% | K-562 leukemia 109% | MALME-3M melanoma 110% | MDA-MB-231 breast 98.9% | RXF 393 renal 113% | SF-268 CNS 94.2% | SF-295 CNS 113% | SF-539 CNS 106% | UACC-257 melanoma 95.7% | M14 melanoma 107%

Cc1cc(N2CCOCC2)nc(N(CCCNc2ccnc3cc(Cl)ccc23)Cc2ccco2)n1
active: K-562 leukemia 4.98% | SF-539 CNS -2.57% | M14 melanoma -3.48%
inactive: NCI-H23 lung 35.3% | NCI-H226 lung 74.7% | NCI-H322M lung 28.7% | HOP-62 NSCLC 12.9% | NCI-H460 lung 18.8% | HOP-92 NSCLC 34% | NCI-H522 lung 40.2% | A549/ATCC NSCLC 18.9% | 786-0 renal 42.1% | DU-145 prostate 52.6% | MALME-3M melanoma 53.6% | MDA-MB-231 breast 19.6% | RXF 393 renal 21.2% | SF-268 CNS 50.7% | SF-295 CNS 16.6% | UACC-257 melanoma 85%

COC(=O)[C@]12CC[C@@H](C)[C@H](C)[C@@H]1C1=CC[C@@H]3[C@@]4(C)C[C@@H](OC(C)=O)[C@H](O)[C@@](C)(CO)[C@@H]4[C@H](O)C[C@@]3(C)[C@]1(C)CC2
active: NCI-H23 lung -82% | NCI-H226 lung -48.6% | NCI-H322M lung -93.2% | HOP-62 NSCLC -89.8% | NCI-H460 lung -72.6% | HOP-92 NSCLC -87.7% | NCI-H522 lung -90.3% | A549/ATCC NSCLC -88.3% | 786-0 renal -77.3% | DU-145 prostate -100% | K-562 leukemia -62.7% | MALME-3M melanoma -69.1% | MDA-MB-231 breast -62.3% | RXF 393 renal -88.9% | SF-268 CNS -84% | SF-295 CNS -92.2% | SF-539 CNS -90% | M14 melanoma -69.1%

COc1ccc(C2NC(=O)Nc3ccccc32)c(OC)c1 (configuration not stated)
inactive: NCI-H23 lung 102% | NCI-H226 lung 89.7% | NCI-H322M lung 96.6% | HOP-62 NSCLC 98.5% | NCI-H460 lung 101% | HOP-92 NSCLC 86.7% | NCI-H522 lung 91.6% | A549/ATCC NSCLC 98.4% | 786-0 renal 103% | DU-145 prostate 112% | K-562 leukemia 93.7% | MALME-3M melanoma 85.6% | MDA-MB-231 breast 94.7% | RXF 393 renal 110% | SF-268 CNS 100% | SF-295 CNS 94.2% | SF-539 CNS 93.8% | M14 melanoma 95.6%

COC(=O)[C@]12CC[C@@H](C)[C@H](C)[C@@H]1C1=CC(=O)[C@@H]3[C@@]4(C)C[C@@H](OC(C)=O)[C@H](OC(C)=O)[C@@](C)(COC(C)=O)[C@@H]4C(=O)C[C@@]3(C)[C@]1(C)CC2
inactive: NCI-H23 lung 45.4% | NCI-H226 lung 41.8% | NCI-H322M lung 82.6% | HOP-62 NSCLC 58.2% | NCI-H460 lung 32.4% | HOP-92 NSCLC 18.1% | NCI-H522 lung 47.6% | A549/ATCC NSCLC 42.5% | 786-0 renal 68.5% | COLO 205 colon 39.5% | DU-145 prostate 73% | MALME-3M melanoma 44.6% | MDA-MB-231 breast 41.6% | RXF 393 renal 64.5% | SF-268 CNS 73.8% | SF-295 CNS 51.6% | SF-539 CNS 72.3% | M14 melanoma 29.5%

C/C(=N\Nc1cc(C)c2cc(C)ccc2n1)c1ccccn1
inactive: NCI-H23 lung 10.2% | HOP-62 NSCLC 10.1% | DU-145 prostate 21%
active: NCI-H226 lung -5.19% | NCI-H322M lung -9.38% | NCI-H460 lung -68.7% | HOP-92 NSCLC -11% | NCI-H522 lung -93.5% | A549/ATCC NSCLC 1.9% | 786-0 renal -73.3% | COLO 205 colon -99.9% | K-562 leukemia -40.8% | MDA-MB-231 breast -89.1% | RXF 393 renal -88.2% | SF-268 CNS -4.43% | SF-539 CNS -92.4% | UACC-257 melanoma -73.5% | M14 melanoma -82.9%

OCC1OC(n2cnc3c(Cl)ncnc32)CC1O (configuration not stated)
inactive: NCI-H23 lung 118% | NCI-H226 lung 97.7% | NCI-H322M lung 101% | HOP-62 NSCLC 114% | NCI-H460 lung 104% | HOP-92 NSCLC 89.5% | NCI-H522 lung 101% | A549/ATCC NSCLC 104% | 786-0 renal 107% | DU-145 prostate 113% | K-562 leukemia 103% | MALME-3M melanoma 97.5% | MDA-MB-231 breast 106% | RXF 393 renal 103% | SF-268 CNS 99.1% | SF-295 CNS 114% | SF-539 CNS 96.2% | UACC-257 melanoma 110% | M14 melanoma 104%

N#CCCCCCn1c2ccccc2c2c3c(c4c5ccccc5n(CCCCCC#N)c4c21)C(=O)N(O)C3=O
inactive: NCI-H23 lung 72.5% | NCI-H226 lung 79.1% | NCI-H322M lung 81.5% | HOP-62 NSCLC 37.1% | NCI-H460 lung 87.7% | HOP-92 NSCLC 87.4% | NCI-H522 lung 53.7% | A549/ATCC NSCLC 94.5% | 786-0 renal 92.1% | DU-145 prostate 93.6% | K-562 leukemia 79.7% | MALME-3M melanoma 77.1% | MDA-MB-231 breast 32.3% | RXF 393 renal 80.8% | SF-268 CNS 70.3% | SF-295 CNS 89.2% | SF-539 CNS 71% | M14 melanoma 85.3%

C/C(=N\Nc1ccc2ccccc2n1)c1ccccn1
active: NCI-H226 lung 0.47% | NCI-H322M lung -12% | HOP-62 NSCLC 5.02% | NCI-H460 lung 0.889% | HOP-92 NSCLC -10.9% | NCI-H522 lung -16.4% | A549/ATCC NSCLC 4.55% | 786-0 renal 6.89% | COLO 205 colon 0.767% | K-562 leukemia 2.37% | MDA-MB-231 breast -5.17% | RXF 393 renal 9.99% | SF-268 CNS -3.84% | SF-539 CNS -44.2% | UACC-257 melanoma -22.6% | M14 melanoma -24.6%
inactive: NCI-H23 lung 23.3% | DU-145 prostate 13.1%

CC1(C)CC[C@]2(C(=O)NCCNCCN)CC[C@]3(C)C(=CC[C@@H]4[C@@]5(C)CCC(=O)C(C)(C)[C@@H]5CC[C@]43C)[C@@H]2C1
active: NCI-H460 lung -55.8% | K-562 leukemia -47.9% | MALME-3M melanoma -65% | MDA-MB-231 breast 6.83% | M14 melanoma -63.4%
inactive: NCI-H23 lung 93.3% | NCI-H226 lung 78.1% | NCI-H322M lung 81.1% | HOP-62 NSCLC 70.4% | HOP-92 NSCLC 39.7% | NCI-H522 lung 27.2% | A549/ATCC NSCLC 32.6% | 786-0 renal 78.3% | DU-145 prostate 32.5% | RXF 393 renal 50.1% | SF-268 CNS 72.7% | SF-295 CNS 96.7% | SF-539 CNS 76.5% | UACC-257 melanoma 92.8%

N#C/C(=C\c1ccc(-c2ccc(F)cc2)o1)c1nc(-c2ccco2)cs1
inactive: NCI-H23 lung 93.6% | NCI-H226 lung 84% | NCI-H322M lung 93% | HOP-62 NSCLC 96.7% | NCI-H460 lung 91.2% | HOP-92 NSCLC 93.9% | NCI-H522 lung 98.1% | A549/ATCC NSCLC 103% | 786-0 renal 109% | DU-145 prostate 104% | K-562 leukemia 95.9% | MALME-3M melanoma 98.1% | MDA-MB-231 breast 88.7% | RXF 393 renal 116% | SF-268 CNS 106% | SF-295 CNS 102% | SF-539 CNS 98.7% | UACC-257 melanoma 106% | M14 melanoma 102%

N#C/C(=C\c1ccc(-c2ccc(Cl)cc2)o1)c1nc(-c2ccco2)cs1
inactive: NCI-H23 lung 93.9% | NCI-H226 lung 89.3% | NCI-H322M lung 91.6% | HOP-62 NSCLC 97.5% | NCI-H460 lung 96% | HOP-92 NSCLC 85.8% | NCI-H522 lung 90.6% | A549/ATCC NSCLC 91.9% | 786-0 renal 104% | DU-145 prostate 103% | K-562 leukemia 94.4% | MALME-3M melanoma 99.9% | MDA-MB-231 breast 85.3% | RXF 393 renal 108% | SF-268 CNS 101% | SF-295 CNS 92.9% | SF-539 CNS 94.7% | UACC-257 melanoma 104%

N#Cc1c(-c2ccc(O)cc2)c2c(N)nn(-c3ccccc3)c2[nH]c1=O
inactive: NCI-H23 lung 98.9% | NCI-H226 lung 94.5% | NCI-H322M lung 103% | HOP-62 NSCLC 100% | NCI-H460 lung 110% | HOP-92 NSCLC 96.6% | NCI-H522 lung 91.3% | A549/ATCC NSCLC 117% | 786-0 renal 107% | DU-145 prostate 109% | K-562 leukemia 107% | MALME-3M melanoma 105% | MDA-MB-231 breast 97.8% | RXF 393 renal 113% | SF-268 CNS 100% | SF-295 CNS 110% | SF-539 CNS 95.7% | UACC-257 melanoma 109% | M14 melanoma 99.4%
